# In PubChem BioAssay AID1508600 (Functional Genomics Laboratory (NCATS/FGL), 2020):
# Out of some 53,000 sequences screened, about 3,700 (7%) were called active. This is one part of a sample in which actives are shown more often than they occur. A number with no mark means an inactive call.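 How the source made its calls: active means gene knockdowns whose robust z-score for IL-1 alpha signal is at least 2 or at most -2, so actives lie on both sides; inactive means the rest.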
# Test: Components of the Cytosolic LPS Sensing Pathway: Gene Identification via Genome-wide siRNA Screen;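 further: robust z of the log signal after scaling to non-targeting control siRNA wells of the plate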
# Details: RAW264.7 macrophages, IL-1a HTRF, actives lie on both sides, screened at 100 nM (by protocol), cells primed 5 h with Pam3CSK4 first
# Procedure, shortened: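 RAW264.7; siRNA 100 nM final, RNAiMAX, 48h 37 degrees C; Pam3CSK4 5 h; LipidA + TransIT-TKO 24 h; IL-1a HTRF; CellTiter-Glo viability; robust z vs negative-control median.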
row,Sequence,z-score
1,UAGUGAGCAAGGAAUUGGATT against Gm20815,-0.238
2,GGCUUCAUGCCUUAUCCACTT against Fam166a,-0.314
3,GGGAAAUUUAAAAACCUGGTT against Hoxa2,-0.139
4,GGUAACAUCUCCAUCAGCCTT against Nxph3,0.34
5,GGAGACCAAAAUUUCUUGGTT against Sox9,0.0192
6,GCAAUGAGGAGUAUAUGUATT against Rfx5,2.89 (active)
7,GGUCAACAUUUGCUGUAAGTT against Inhba,-0.599
8,GGUUGGAUUCCUGAUAUUATT against Moxd2,-0.22
9,GGCUCUUCACUCAUGUAUGTT against Olfr703,-0.931
10,CCAGACAUUUGAUAGCCAUTT against Fam241a,-1.42
11,GGUCCACCUCAACAAGCUATT against Zfp536,2.57 (active)
12,CCAGGACCUUAUCAGGUUUTT against Idh2,2.44 (active)
13,GCUAUAAUUUGACAGUUAGTT against Lrba,0.0367
14,GGACUACCUGUGUAUGCUCTT against Dcaf12l1,1.3
15,CUAUCAAGGGCAGUCAACUTT against Olfr1208,-2.38 (active)
16,GGAGCGCGUGAAACUGUCUTT against Fbxw4,-0.752
17,CCCAGAUUACCGUAAGCGATT against Jup,0.264
18,CCAACCUAAACAAUGCAUUTT against Actn4,-0.431
19,GGCCUUGAAGGAGUAUGAGTT against Atp2a3,-2.62 (active)
20,CCCUCCAGAAAAACAGUUUTT against Znrd2,0.284
21,GGUCACUCAAAGAAUUAUGTT against Srr,-1.05
22,CGUUUGACACUUUUGCCUUTT against Mid1,1.09
23,CGGUAUUUCAUCCUGGAUATT against Plekha1,0.403
24,GGAACUGGGUCCUCAUUCCTT against Capn1,-1.6
25,GGAAGAUGAAGAGUCAGAGTT against Setd1b,-2.52 (active)
26,GGCAUCUCUGAGUUACAUUTT against Snu13,0.695
27,CCCACAUCAUUGAGAUUCUTT against Olfr1508,-1.25

row,Sequence,z-score
1,GGGACAAUUAGAAAGACAUTT against Mtif2,0.982
2,GCUAUUGGGUAAUUUGCUUTT against Slco4a1,0.436
3,GCUGGGUGAUAAACAAUGUTT against Rhbg,3.42 (active)
4,GGAGUAAAAAUGAGUAUGATT against Abcg3,0.534
5,GGUGGUUGUUAUUGAAAAGTT against Mical3,1.34
6,GCUGCACCAUCAAUUCCCATT against Vpreb3,-1.63
7,GGACAGCUGGCUUCUAAAUTT against Lmntd1,0.137
8,GCCAUACCUUCAACUGUCGTT against Ncoa2,-2.42 (active)
9,GCCUUUCUGAGGGAUUUUGTT against Eif1ad,-1.81
10,GGACCAAAAGGAAAAUCCATT against Kcnj6,-1.05
11,GGGUGAAAAUGGCAUUGUUTT against Col1a2,0.56
12,GCGUGAUCAUUGAUGUGGATT against Slc5a7,0.364
13,GCAGCUUGCUUGAUUCAAGTT against Iqcb1,0.424
14,CCACUUCCAUAGAGAUUUUTT against Tmx3,2.93 (active)
15,CCCUUGCUACAAUGAUGCCTT against Mfge8,2.56 (active)
16,GGUCAAGUCAAGAGUGAGATT against BC048562,0.2
17,GGCUGGUCAAAAUUUGGAATT against Cdca2,-0.9
18,CCAGUUUGAUGGUAGACAATT against Tifa,-1.38
19,GGUUUUAUCUCUUGUGCCCTT against Myl10,-0.565
20,GGCAGUUAUCUCCUAAUGCTT against Zfp934,-0.383
21,GGAAACCAGAAAAACUGAATT against Parg,0.653
22,GGCACAAAAGAAGAUCCUGTT against Tnfaip8,-1.53
23,GGACCUGGAGUAUAUGCUGTT against Mgat4f,-0.611
24,GGGUUAAUCCCUAUCUCUUTT against Tfe3,0.419
25,CCUAAGAUUUUGGAACAAATT against Cenpm,-0.47
26,CCCAGGGUACCUCACAUCUTT against Nrp1,-0.595
27,GGUGACCAAGCAGAUAACATT against Prcc,-1.19
